NR2F2 inh = NR2F2 (human) inhibition, primary screen | HEK293T NGFI-A luciferase reporter, luminescence | inhibition, % at 8.6 µM | hit rate 0.7% among 370,000;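 active = inhibition above a per-plate cutoff, mean inhibition of test wells between control levels plus 3 SD, cut at about 38% in these data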;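 note: cells cotransfected with COUP-TFII expression vector driving the NGFI-A reporter; 0% = median of COUP-TF2 test wells and 100% = reporter-only cells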
Target sequence (P24468 whole entry, looked up): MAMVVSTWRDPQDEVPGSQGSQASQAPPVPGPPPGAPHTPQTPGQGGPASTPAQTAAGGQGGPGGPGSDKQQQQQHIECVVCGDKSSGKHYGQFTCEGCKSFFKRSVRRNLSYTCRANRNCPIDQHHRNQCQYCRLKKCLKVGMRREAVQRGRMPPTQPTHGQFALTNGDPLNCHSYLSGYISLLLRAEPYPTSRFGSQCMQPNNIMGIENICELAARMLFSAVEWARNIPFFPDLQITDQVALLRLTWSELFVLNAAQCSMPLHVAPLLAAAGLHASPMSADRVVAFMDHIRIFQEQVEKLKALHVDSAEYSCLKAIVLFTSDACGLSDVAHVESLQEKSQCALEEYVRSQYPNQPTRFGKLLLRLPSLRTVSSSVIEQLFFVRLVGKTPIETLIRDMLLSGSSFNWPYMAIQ
697 NFkB inh = lowers PMA/ionomycin-induced NF-kB signal in 697 B cells. hit rate 0.33% among 330,000. 697 B-cell NF-kB luciferase reporter, 16 h. AID 435022. inhibition, % at 4 µM; in the data active = inhibition above about 35%
H9c2 TAG inh = triacylglycerol accumulation inhibition. AID 651582. inhibition, % at 12.5 µM. H9c2 cells, Nile Red lipid (TAG) fluorescence; cells loaded with 200 µM oleic acid. hit rate 0.66% among 230,000;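 active = pattern-corrected inhibition of lipid staining of at least 50% with the nuclear-stain viability signal not falling by more than 50%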;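 note: 0% = DMSO wells and 100% = triacsin C control wells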
H9c2 protect = myocardial damage modulation in H9c2 cells; H9c2 cardiomyocytes, H2O2 injury protection, ATPLite, 2 h; protection from H2O2 cell death, % at 20 µM; hit rate 0.63% among 360,000;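 active = compounds giving at least 50% protection of heart cells from peroxide-induced death in the single-dose screen, raw or plate-pattern-corrected value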;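 note: 0% = DMSO wells with peroxide and 100% = DMSO wells without peroxide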
Gli-Sufu antag = blocks Gli-Sufu signaling in a luciferase reporter. hit rate 0.74% among 340,000. Sufu-KO-LIGHT fibroblasts, Gli luciferase reporter luminescence. inhibition, % at 5 µM;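 active = inhibition above about 55%, limit read from the data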;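 note: 0% = DMSO-treated cells and 100% = wells with medium but no cells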
Jurkat NFkB inh = lowers PMA/ionomycin-induced NF-kB signal in Jurkat cells; PMA/ionomycin-induced NF-kB luciferase reporter, luminescence; inhibition, % at 4 µM; hit rate 0.53% among 330,000; in the data active = inhibition above about 50%
Gli-Sufu confirm = confirmation of Gli-SUFU pathway antagonists | Sufu-KO-LIGHT cells, Gli luciferase reporter, luminescence | AID 602428 | shares compounds with Gli-Sufu antag | inhibition, % at 5 µM | hit rate 40% among 2,500;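 active = mean inhibition at 5 µM reaching about 45%, limit read from the data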;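 note: plate controls were DMSO-treated cells for no effect and wells lacking cells for full effect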
SufuKO cytotox = cytotoxicity counter-screen for Gli-SUFU antagonists | shares compounds with Gli-Sufu antag | hit rate 32% among 2,500 | Sufu-KO-LIGHT cells cytotoxicity, ATP luminescence | cytotoxicity, % at 5 µM;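 active = mean cytotoxicity at 5 µM above about 25%, limit read from the data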;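 note: cells exposed to compound overnight for roughly 16 to 18 hours; plate controls were DMSO wells with cells for no effect and medium without cells for full effect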
Wnt3a cs = Wnt3a reporter inhibition counter-screen. inhibition, % at 6.25 µM. AID 651995. hit rate 20% among 2,500. shares compounds with Gli-Sufu antag. Wnt-LIGHT cells, Wnt3a-driven luciferase reporter, luminescence;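 active = mean inhibition above about 25%, limit read from the data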
* hit, by the source's call; . = not tested or not shown. In the library only some 2.6% were active in any assay of this set; here they are far more common.

SMILES	NR2F2 inh	697 NFkB inh	H9c2 TAG inh	H9c2 protect	Gli-Sufu antag	Jurkat NFkB inh	Gli-Sufu confirm	SufuKO cytotox	Wnt3a cs
Nc1c(Br)cc2oc(-c3ccccc3)nc2c1Br	-7	-126	.	-4	.	-146	.	.	.
CC(C)CNc1cccc2c1S(=O)(=O)N[C@@H](C)CO2	-16	.	.	.	.	.	.	.	.
c1ccc(-c2nnc(N3CCN(c4ccccn4)CC3)c3ccccc23)cc1	-2	5	-11	0	61*	-2	34	1	-12
COc1nc(NCCC2=CCCCC2)nc(OC)n1	0	-4	3	1	99*	5	18	3	-20
CCOC(=O)N1CCN(c2cc(=O)n(-c3ccccc3Cl)c(=O)[nH]2)CC1	10	12	-1	5	54	-5	16	23	2
CCCOc1ccc(C(=O)NCCCn2ccnc2)cc1	1	22	3	1	1	-10	.	.	.
CN(CCc1ccccn1)C(=O)CC1C(=O)NCCN1Cc1ccc(-c2ccccc2)cc1 (stereo not drawn)	-10	7	-23	3	60*	-4	9	1	-25
Cc1cccc(N2CCN(C(=O)c3cc(S(=O)(=O)N4CCOCC4)cn3C)CC2C)c1 (stereo not drawn)	-1	2	.	-2	58*	2	14	1	10
CCN(CC)C(=O)CSc1nnc(-c2ccccn2)n1C	-23	.	.	.	.	.	.	.	.
O=C1CCC2(CCCCC2)N1CCCO	-7	.	.	.	.	.	.	.	.
CC(=O)Nc1ccc(NC(=O)COc2ccc(-c3ccc(C#N)cc3)cc2)cc1	9	11	-27	16	17	1	.	.	.
CC(=O)Nc1ccc(NC(=O)C(=O)NCC(c2ccco2)N2CCc3ccccc32)cc1 (stereo not drawn)	14	-15	-11	-2	2	-13	.	.	.
CCN(CC)c1ccc2cc(-c3nc4ccccc4n3C)c(=O)oc2c1	-135	.	.	-2	21	.	.	.	.
COc1cc2c(c(OC)c1)C(=O)O[C@H](C)C[C@@H]1O[C@H]1CCCCC(=O)C2	-9	.	.	.	.	.	.	.	.
CCCCC1O[C@@H](C)[C@@H]2CN3CCc4c([nH]c5ccccc45)[C@@H]3C[C@@H]2N1C (stereo partly drawn)	-5	.	.	.	.	.	.	.	.
O=C1CCCC2=C1[C@@]1(O[C@H]3C=CC=CN23)C(=O)N(c2ccccc2)c2ccccc21	14	.	.	.	.	.	.	.	.
COc1ccc(-c2cc(-c3ccccc3)nc(SC(C)C(=O)O)c2C#N)cc1 (stereo not drawn)	6	-21	-3	0	20	-34	.	.	.
CCN(C)C(=O)CN1C(=O)C2CCCCN2C(=O)c2ccccc21 (stereo not drawn)	8	.	.	.	.	.	.	.	.
O=C(/C=C/c1ccc2c(c1)OCO2)Nc1nc(-c2ccc(F)cc2F)cs1	.	-22	.	.	.	0	.	.	.
Cc1onc(-c2ccc(Cl)cc2)c1-c1ccn(S(=O)(=O)c2ccccc2Cl)n1	15	.	.	.	.	.	.	.	.
Cc1ccc(-n2c(-c3ccccc3)c[n+]3c2CCC3)cc1	33	23	-17	-17	82*	35	84*	24	40*
COc1ccc(C2CC(C(F)(F)F)n3nc(C(=O)NCc4c(C)nn(C)c4C)c(Cl)c3N2)cc1 (stereo not drawn)	28	-44	.	-8	61*	14	50*	42*	-1
O=C(OCCN1CCN(C2CN(Cc3cn(Cc4ccc([N+](=O)[O-])cc4)nn3)S(=O)(=O)C2)CC1)c1cc2ccccc2o1 (stereo not drawn)	1	.	.	.	.	.	.	.	.
CCCC(=O)NC(c1ccc(Cl)cc1)c1ccc2cccnc2c1O (stereo not drawn)	14	-24	63	43	86*	47	82*	35*	71*
COc1ccc(-n2c(-c3ccc(Br)cc3)c[n+]3c2CCC3)cc1	20	7	-17	-23	80*	23	80*	38*	9
SMILES	NR2F2 inh	697 NFkB inh	H9c2 TAG inh	H9c2 protect	Gli-Sufu antag	Jurkat NFkB inh	Gli-Sufu confirm	SufuKO cytotox	Wnt3a cs
COc1cc(NCc2ccccc2O)c2ncccc2c1	14	-5	.	0	1	10	.	.	.
O=c1c(N=Nc2ccc(O)cc2)c(-c2ccccc2)[nH]n1-c1ccc([N+](=O)[O-])cc1	-14	7	88*	-2	53	12	35	11	67*
COc1cc(C(=O)Nc2ccc3nc(N4CCOCC4)sc3c2)cc(OC)c1OC	-29	-35	15	16	9	-16	.	.	.
COc1ccc2c(C)cc(SCC(=O)c3ccc4c(c3)OCO4)nc2c1	11	-4	.	-3	64*	-17	27	14	5
C=CCN1[C@@H](Cc2ccccc2)COc2cccc(N3CCCC3)c2S1(=O)=O	-8	.	.	.	.	.	.	.	.
COCCn1c(C)cc(C2=NNC(=Nc3ccccc3)SC2)c1C	27	-126	-33	-22	54	-37	12	40*	19
CC(=O)Nc1ccc(S(=O)(=O)N(Cc2ccccc2)C(C)C)cc1	17	-22	-53	-26	57*	2	56*	12	19
O=C(/C=C/c1ccccc1Cl)Nc1cccc(S(=O)(=O)NC2=NCCCCC2)c1	-40	-18	.	-10	51	-1	12	10	-151
O=C(Nc1cc(Br)c(O)c(Br)c1)c1cccc(NC(=O)c2ccco2)c1	-12	8	.	-3	-7	-4	.	.	.
O=[N+]([O-])c1ccccc1/C=N/Nc1nccnc1Cl	-15	-20	.	6	-6	-24	.	.	.
COc1cc2c(c(OC)c1OC)-c1ccc(SC)c(=O)cc1C(NC(=O)c1ccccc1)CC2 (stereo not drawn)	-42	.	27	4	63*	.	66*	51*	46*
CC(C)NC(=O)C1CCN(C(=O)c2cc3sccc3n2Cc2ccc(F)cc2)CC1	.	-16	.	-18	61*	-1	40	11	8
O=C(Nc1ccccc1Cl)C1CCCN(S(=O)(=O)c2cccc3cccnc23)C1 (stereo not drawn)	4	12	.	-4	76*	4	29	9	3
Cc1ccc(OCCn2c(NC(=O)c3ccco3)nc3ccccc32)cc1	-1	18	-23	24	-3	-2	.	.	.
CC(C)=CCC/C(C)=C/CNC(=O)C[C@H]1C[C@H](C(=O)N2CCOCC2)[C@@]2(C)c3[nH]c4cc(CCC(=O)N(C)C)ccc4c3CCN2C1=O	13	-1	-23	-37	58*	.	66*	19	-6
CSc1ccc(S(=O)(=O)N2CCC(C(=O)Nc3cccnc3)CC2)cc1	12	3	.	-2	76*	30	16	11	8

Screening data from PubChem.
